# TRHR ag – qHTS for Small Molecule Agonists and Allosteric Enhancers of Human TRH Receptor: Primary Screen for Agonists; Thyrotropin-releasing hormone receptor (Homo sapiens), P34981; TRHR cells, calcium flux fluo-8, FDSS agonist mode; activation, % at 2 µM; 0.18% of 360,000 active; further: 0% is about no effect
#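 TRHR-expressing cells, plated overnight in medium with 10% serum, were loaded with fluo-8 calcium dye at room temperature. After a 10 s baseline, library compound was pin-added and calcium release was recorded kinetically (ex 480/em 530) as agonist response.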
# D1 potentiator – Potentiators of Human D1 Dopamine Receptor: qHTS; HEK293 TREx D1 cells, calcium flux, dopamine EC20 potentiation; potentiation, % at 10 µM; 0.036% of 360,000 active; AID 504651, 2011; in the data active means potentiation above about 30%; further: 0% is about no effect
# USP1 inh – Inhibitors of USP1/UAF1: Primary Screen; recombinant USP1/UAF1, Ub-Rhodamine cleavage fluorescence; 0.23% of 390,000 active; Potency, µM (series often up to 57.1 µM), for the others: at the highest dose activity change, negative = inhibition, hits mostly inhibitors; active means well fitted inhibition curve with a large enough effect; inconclusive means small, poorly fitted or top-dose-only effect; inactive means no such curve, though single readings can be large or run the other way; further: potency means the concentration at half of the fitted maximal effect; on the % scale 0 is the no-effect control and ±100 the full control effect; nearly all actives have a fitted effect of over 60% in size
# Target sequence (O94782 whole entry, looked up): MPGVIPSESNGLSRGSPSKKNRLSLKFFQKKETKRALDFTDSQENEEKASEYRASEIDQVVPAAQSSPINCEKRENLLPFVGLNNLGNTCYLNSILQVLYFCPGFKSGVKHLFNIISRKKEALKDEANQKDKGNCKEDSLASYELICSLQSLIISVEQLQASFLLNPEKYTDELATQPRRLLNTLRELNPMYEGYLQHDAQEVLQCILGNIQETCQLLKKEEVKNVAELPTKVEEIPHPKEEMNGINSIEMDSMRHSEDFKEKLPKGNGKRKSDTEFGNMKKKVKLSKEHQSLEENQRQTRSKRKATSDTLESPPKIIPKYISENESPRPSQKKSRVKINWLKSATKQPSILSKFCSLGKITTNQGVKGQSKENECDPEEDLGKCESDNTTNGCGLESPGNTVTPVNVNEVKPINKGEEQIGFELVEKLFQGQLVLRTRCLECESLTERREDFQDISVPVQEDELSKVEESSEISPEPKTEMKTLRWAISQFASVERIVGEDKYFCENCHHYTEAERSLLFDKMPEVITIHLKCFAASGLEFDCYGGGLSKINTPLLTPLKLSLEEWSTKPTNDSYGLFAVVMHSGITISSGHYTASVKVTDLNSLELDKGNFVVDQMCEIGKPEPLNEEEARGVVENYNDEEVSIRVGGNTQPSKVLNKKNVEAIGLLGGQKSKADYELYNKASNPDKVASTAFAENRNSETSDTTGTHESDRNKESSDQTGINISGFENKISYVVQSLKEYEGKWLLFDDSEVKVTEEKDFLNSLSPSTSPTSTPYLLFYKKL
#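 High-throughput fluorogenic screen: 1nM USP1/UAF1 complex, Ub-Rho substrate 150nM final, 50mM HEPES pH 7.8 with 0.5mM EDTA, 0.1 mg/ml BSA, 1mM TCEP and 0.01% Tween-20.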
# D1 antag – Antagonist of Human D 1 Dopamine Receptor: qHTS | activity change, negative = inhibition, % at 10 µM | HEK293 TREx D1 cells, calcium flux, dopamine EC80; hits give low values | 3.2% of 360,000 active | D(1A) dopamine receptor (Homo sapiens), P21728; in the data active means activity change below about -30%; further: on the % scale 0 is the no-effect control and ±100 the full control effect
#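 Cells carrying a force-coupled, tetracycline-inducible human D1 receptor report calcium flux. Each well gets a 10 s baseline, compound with 180 s monitoring, then an EC80 dopamine stimulus with a second 180 s kinetic read.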
# D1 agonist – Allosteric Agonists of the Human D1 Dopamine Receptor: qHTS | HEK293 T-REx D1 cells, calcium flux, agonist mode | activation, % at 2 µM | AID 504660, 2011 | 1% of 360,000 active; further: 0% is about no effect
#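 Inducible HEK293 T-REx D1 cells, force-coupled to calcium signalling, were plated at 4000 cells/well with tetracycline and held overnight at 30 C. After no-wash calcium dye loading, compound-evoked calcium rise over 180 s flagged agonists.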
# TRHR PAM – qHTS for Small Molecule Agonists and Allosteric Enhancers of Human TRH Receptor: Primary Screen for Enhancers. Thyrotropin-releasing hormone receptor (Homo sapiens), P34981. TRHR cells, fluo-8 calcium fluorescence, EC20 TRH enhancement. enhancement, % at 2 µM. 0.66% of 360,000 active. AID 493056, 2011; in the data active means enhancement above about 30%; further: 0% is about no effect
#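 TRHR-expressing cells loaded with fluo-8 calcium dye were read kinetically (ex 480/em 530) during compound addition, then stimulated with an EC20 of TRH (10 nM final). Enhancement of the Gq-mediated intracellular calcium response was scored.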
# * hit, by the source's call; ? = inconclusive; . = not tested or not shown; ! = a repeat was not active. Most compounds without a hit are left out; they make up all but 4.4% or so of the library. Unless noted, no stated cut-off is given here; in the data, active means activation above about 30%; inactive means the rest.
SMILES,TRHR ag,D1 potentiator,USP1 inh,D1 antag,D1 agonist,TRHR PAM
CCOc1ccc(-c2nnc3ccc(SCC(=O)N4CCCCC4)nn23)cc1,-1,-10,-9%,5,0,2
Cc1ccc(CNC(=O)c2ccc3c(=O)n(-c4ccccc4)c(=O)[nH]c3c2)cc1,1,0,-19%,-15,8,1
Cn1nc(-c2ccccn2)nc2c(=O)n(C)c(=O)nc1-2,1,4,0.032µM*,12,0,-4
CCc1ccc(S(=O)(=O)NCCc2csc(-c3ccccc3)n2)s1,1,-12,?,-25,17,-4
Cc1ccc(/C=N/NC(=S)N2CCOCC2)cc1,-1,-4,-14%,-14,3,0
CC#CC[N+](C)(C)CCCCCCCCCCCC,0,3,-17%,6,34*,-2
Fc1ccc(Nc2nc(-c3cccc(Cl)c3)c3c(n2)-c2ccccc2OC3)cc1,0,0,-25%,1,1,-1
Cc1nn(CCCC(=O)NCc2ccc(F)cc2)c(C)c1[N+](=O)[O-],-1,6,-17%,2,3,30*
N#CN1CCC(N[S+](=O)([O-])c2cccc(F)c2)CC1,-1,13,.,-20,2,6
O=C(NCCCN1CCOCC1)c1ccc(Br)s1,1,5,-10%,4,2,-5
O=C(CNCc1ccc(Cl)cc1)Nc1ccc(C(=O)N2CCCCC2)cc1,0,-10,-20%,-6,9,-2
O=C(COc1ccccc1Cl)NC(=S)Nc1ccc(CN2CCOCC2)cc1,0,-2,-9%,-2,8,6
CCOc1ccc(Cn2c(CNS(=O)(=O)c3ccc(Cl)s3)nc3cccnc32)cc1,0,0,-8%,22,1,0
CCC(C(=O)Nc1ccc(C(=O)N2CCCC2)cc1)c1ccccc1 (centres undefined),4,-6,-6%,4,37*,3
N#Cc1cc2c(nc1SCC(=O)Nc1sc3c(c1C#N)CCC3)CCC2,0,-1,-14%,-42*,1,-1
O=C(O)c1cc2nc3c(c(C(F)(F)F)n2n1)CCCC3,1,-4,-13%,-24,2,19
O=C(c1cccs1)N1CCC(c2ccccc2)C1 (centres undefined),-2,-1,0%,-85*,0,2
CCOC(=O)C1=C(C)NC2=C(C(=O)CCC2)C1c1ccc(O)c(OCC)c1 (centres undefined),0,0,-11%,1,1,34*
CCOC(=O)c1c(-c2ccccc2)csc1NC(=O)/C(C#N)=C/c1ccc(OC)c(OC)c1,1,-4,-7%,1,9,4
Cc1cc(/C=N/NC(=O)C(O)(c2ccccc2)c2ccccc2)c(C)n1-c1ccc(C(=O)O)cc1,0,-5,-10%,5,0,0
COc1cc(Cl)c(NS(=O)(=O)c2ccc3[nH]c(=O)ccc3c2)c(OC)c1,1,-4,?,10,1,-3
CCCOc1ccc(C2C(=O)N(C3CCCCCC3)CC(=O)N2CCCOCC)cc1OC (centres undefined),-1,-2,-9%,-15,-5,6
CCC(=O)N1CCc2cc(S(=O)(=O)NCCC(=O)Nc3ccc(OC)c(OC)c3)ccc21,1,3,-15%,-40*,2,1
O=C(CCS(=O)(=O)c1cc(Br)cc2c1N(C(=O)C1CC1)CC2)NCc1ccccc1Cl,-1,4,-14%,-4,1,2
Cc1ccc2c(c1)c(N1CCCC1=O)c(C(=O)Nc1ccc(F)cc1F)n2C,0,-1,-23%,4,-2,-1
SMILES,TRHR ag,D1 potentiator,USP1 inh,D1 antag,D1 agonist,TRHR PAM
Cc1ccc2oc(=O)c3cnn(CC(=O)NCCC(C)C)c3c2c1,0,-14,-8%,-37*,3,-11
CCOC(=O)c1c(C)[nH]c(C)c1C(=O)COC(=O)c1cccc(S(=O)(=O)N(CC)CC)c1,-1,-4,-17%,-49*,25,4
O=C(OCC(=O)N1CCN(c2ccccc2)CC1)c1cccc([N+](=O)[O-])c1,0,-2,-20%,-14,2,-6
Nn1c(SCC(=O)Nc2ccc3c(c2)OCCO3)nnc1-c1ccccn1,0,-4,-1%,-36*,1,4
Cc1cc(=O)n2nc(N(C)CC(=O)NCc3cccc(Br)c3)sc2n1,-1,0,-19%,1,0,-2
Cc1ccc(N(CC(=O)N2CCOCC2)S(=O)(=O)c2ccccc2)cc1,1,-10,-13%,-6,1,-8
C#Cc1ccc(CN2CCC(Oc3cc(C(=O)NC4CC4)ccc3OC)CC2)cc1,1,-11,-10%,-45*,4,-5
O=C(Cc1ccccc1)Nn1c(O)c(/C=C2\C=Nc3ccccc32)sc1=S,29,5,32µM*,17,99*,-1
Cc1cccc(N2C(=O)CS(=O)(=O)C23C(=O)N(Cc2c(F)cccc2Cl)c2ccccc23)c1 (centres undefined),0,-4,-31%,11,4,-7
CCCOC(=O)c1ccc(NC(=O)c2cc(=O)[nH]c3ccccc23)cc1,1,-2,-10%,-33*,5,5
O=C(Nc1ccc(OCc2ccccc2)cc1)c1cccnc1,0,2,0%,4,61*,-24
N#C/C(C(=O)Nc1ccc(Cl)cc1)=C(/S)Nc1ccccc1,0,-4,?,1,25,-6
O=C(CSc1nc(-c2ccccc2)c(-c2ccccc2)o1)Nc1nnc(-c2ccccc2)s1,0,-9,-16%,-22,4,50*
Cc1ccc(C)c2nc3sc(C(=O)N4CCOCC4)c(N)c3cc12,0,1,?,4,1,-6
O=C(O)/C=C\C(=O)Nc1ccc(Oc2ccc(Br)cc2)cc1,1,-4,-25%,-31*,-1,0
COc1cc(SC)ccc1C(=O)OCC(=O)NC1CCCCC1,0,2,-15%,-32*,1,2
COc1ccccc1NC(=O)CSc1nnc(Cc2cccn2C)n1CCc1ccccc1,0,-7,-9%,-31*,3,-9
